Source: PubChem (National Center for Advancing Translational Sciences (NCATS))
KB-3-1 tox – qHTS assay for MDR1-selective chemotherapeutics: Primary screen using the parental adenocarcinoma cell KB-3-1 | KB-3-1 viability, CellTiter-Glo ATP luminescence, 72 h | Potency, µM (series often up to 46.1 µM), usual class: cytotoxic | actives 1.4% (n = 400,000) | AID 1347075, 2019; also: potency is read from the fitted curve at half-maximal effect; % is scaled to controls: 0 for no effect and ±100 for the full control effect; nearly all actives have a fitted effect of over 60% in size
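Cells are dispensed, compounds pinned in, plates held at 37 °C for 72 h, then CellTiter-Glo is added and luminescence read after 10 minutes. Cell line: parental KB-3-1 in phenol-red-free DMEM, 10% FBS.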
SW480 rerep – A quantitative high throughput screen for small molecules that induce DNA re-replication in SW480 colon adenocarcinoma cells; Potency, µM (titrated, usually from 46.1 µM), for inactives: at the top dose re-replication activation, most hits filed as activators; actives 1.8% (n = 340,000); SW480 DNA re-replication, Hoechst DNA content imaging, 48 h; AID 624297, 2012; also: potency is read from the fitted curve at half-maximal effect; % of control where 0% means no effect; nearly all actives have a fitted effect of over 55% in size
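Image-based read-out: total Hoechst fluorescence of nuclei (405 nm excitation, 500-530 nm emission), with hits raising the fraction of high-intensity nuclei. SW480 colon cells incubated 48 hr with compounds at 37 C.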
KB-V1 cytotox – qHTS assay for MDR1-selective chemotherapeutics: Primary screen using the drug-selected MDR subline cells KB-V1. KB-V1 MDR cells viability, CellTiter-Glo, 72 h. Potency, µM (titrated, usually from 46.1 µM), most hits filed as cytotoxic. actives 3.4% (n = 400,000). AID 1347076, 2019; also: potency is read from the fitted curve at half-maximal effect; % is scaled to controls: 0 for no effect and ±100 for the full control effect; nearly all actives have a fitted effect of over 60% in size
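Readout: CellTiter-Glo luminescence, 10 min after addition. Cells: KB-V1 MDR subline, 72 h at 37 degrees C with compound. Analysis: corrected, normalized data fitted to concentration-effect curves.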
MCF10A rerep – A quantitative high throughput screen for small molecules that induce DNA re-replication in MCF 10a normal breast cells. actives 2.9% (n = 350,000). MCF 10A DNA re-replication, Hoechst nuclear intensity, 48 h. AID 624296, 2012. Potency, µM (series often up to 46.1 µM), without a hit: at the top dose activity, positive = re-replication, most hits filed as activators; also: potency is read from the fitted curve at half-maximal effect; % of control where 0% means no effect; nearly all actives have a fitted effect of over 50% in size
hERG WT inh – qHTS for Inhibitors of KCHN2 3.1: Wildtype qHTS; Voltage-gated inwardly rectifying potassium channel KCNH2 (Homo sapiens), Q12809; U2OS, BacMam KCNH2, thallium flux FluxOr; active compounds read low; activity change, % at 1.84 µM; actives 0.37% (n = 340,000); AID 720551, 2013;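 active = maximum activity change below -70%; inconclusive = maximum activity change between -70% and -50%; inactive = maximum activity change above -50%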; also: % is scaled to controls: 0 for no effect and ±100 for the full control effect
Target sequence (Q12809 whole entry, looked up): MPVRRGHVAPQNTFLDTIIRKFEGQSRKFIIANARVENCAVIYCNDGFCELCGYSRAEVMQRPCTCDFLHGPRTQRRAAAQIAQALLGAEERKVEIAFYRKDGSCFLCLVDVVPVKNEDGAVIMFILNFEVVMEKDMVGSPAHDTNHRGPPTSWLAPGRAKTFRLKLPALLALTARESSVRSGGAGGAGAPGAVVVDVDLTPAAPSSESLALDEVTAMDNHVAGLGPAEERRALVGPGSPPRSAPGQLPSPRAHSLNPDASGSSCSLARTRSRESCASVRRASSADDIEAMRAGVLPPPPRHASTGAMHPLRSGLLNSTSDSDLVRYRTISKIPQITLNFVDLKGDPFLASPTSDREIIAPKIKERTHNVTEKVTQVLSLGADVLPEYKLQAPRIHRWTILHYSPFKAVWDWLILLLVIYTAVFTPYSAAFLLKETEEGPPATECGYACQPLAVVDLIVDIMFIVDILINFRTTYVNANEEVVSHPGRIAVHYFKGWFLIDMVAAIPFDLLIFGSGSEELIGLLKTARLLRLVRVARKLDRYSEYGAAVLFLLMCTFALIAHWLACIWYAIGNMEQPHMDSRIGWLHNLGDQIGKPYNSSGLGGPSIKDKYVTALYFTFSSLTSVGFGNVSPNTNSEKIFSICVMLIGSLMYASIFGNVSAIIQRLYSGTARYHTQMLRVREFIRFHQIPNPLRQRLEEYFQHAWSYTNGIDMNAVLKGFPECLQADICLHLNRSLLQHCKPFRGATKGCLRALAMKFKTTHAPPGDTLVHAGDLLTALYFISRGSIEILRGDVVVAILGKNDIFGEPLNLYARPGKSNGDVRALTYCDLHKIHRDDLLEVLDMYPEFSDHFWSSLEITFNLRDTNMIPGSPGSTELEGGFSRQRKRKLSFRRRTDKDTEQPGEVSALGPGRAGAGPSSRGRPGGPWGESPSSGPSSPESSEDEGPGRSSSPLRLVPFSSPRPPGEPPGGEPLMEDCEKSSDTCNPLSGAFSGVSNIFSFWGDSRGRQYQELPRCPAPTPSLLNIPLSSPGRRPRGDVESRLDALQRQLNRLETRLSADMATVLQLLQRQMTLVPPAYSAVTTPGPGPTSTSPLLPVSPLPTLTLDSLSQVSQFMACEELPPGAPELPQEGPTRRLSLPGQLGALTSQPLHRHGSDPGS
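U2OS cells were transduced with wild-type KCNH2 virus (2.03 x 10^8 / mL) for 4 h at room temperature, then cultured overnight at 37 C. Thallium flux was read with FluxOr dye. Rate constants were normalized to DMSO controls.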
KCNH2 3.1 inh – qHTS for Inhibitors of KCHN2 3.1: Mutant qHTS; Potassium voltage-gated channel subfamily H member 2, brain isoform KCNH2 3.1 (human); U2OS KCNH2 3.1, thallium flux FluxOr; active compounds read low; activity change, % (tested at about 1.8 µM); actives 0.95% (n = 340,000); AID 720553, 2013;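 active = maximum activity change below -70%; inconclusive = maximum activity change from -70% to -50%; inactive = maximum activity change above -50%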;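 also: thallium influx rate constant from kinetic fluorescence after stimulation buffer; % is scaled to controls: 0 for no effect and ±100 for the full control effect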
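We transduce U2OS cells with the mutant 3.1 virus, culture them overnight, load FluxOr with Red40 quencher for 45 min, then add stimulation buffer and read kinetically for 2 min to derive a normalized rate constant.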
Numbers without * were called inactive; i = inactive; ? = inconclusive; . = no result given; [ ] = dose if it differs, or a comment. Most compounds without a hit are left out; they make up all but 7.6% or so of the library. Unless noted, calls follow the shape of the dose curve; as a rule, active = well fitted curve in the direction sought with a large enough effect; inconclusive = small, poorly fitted or top-dose-only effect, or another doubt; inactive = no such curve, though single readings can be large; an effect the other way counts as inactive or inconclusive.

SMILES	KB-3-1 tox	SW480 rerep	KB-V1 cytotox	MCF10A rerep	hERG WT inh	KCNH2 3.1 inh
Cn1nccc1NC(=O)CSCC(=O)O	i	-54%	i	8.2µM*	-2	-18
CC(C)C1CC(CCNCc2ccc(N(C)C)cc2)(c2ccccc2)CCO1 (stereo not given)	21µM*	23%	?	?	9	-9
Cc1ccc2c(C)c(C)c(=O)n(C)c2c1	i	-2%	15µM*	2%	-7	-25
COc1cc(OC)c(NC(=O)c2c(C)nn(-c3ccc(C)cc3)c2-n2cccc2)cc1Cl	23µM*	.	?	.	.	.
COc1ccc(-c2cc(C)no2)cc1S(=O)(=O)NCC(C)c1ccccc1 (stereo not given)	?	22%	i	15%	-2	-5
CSc1ccc(-c2nnn(CC(=O)Nc3sc4c(c3C#N)CCC(C(C)(C)C)C4)n2)cc1 (stereo not given)	i	.	i	.	.	.
O=C(CSc1ccc2c(c1)OCCO2)N1CCN(c2ccccc2O)CC1	?	-1%	?	9%	3	-2
CN(C)Cc1c(O)ccc2c(=O)c(-c3ccc(Cl)cc3)coc12	i	?	i	0%	-9	2
CO/N=C/NC(=O)N1OC[C@@H]2COc3ccc4ccccc4c3[C@@H]21	i	0%	i	1%	3	-3
CC1(C)N=C(N)N=C(N)N1c1cccc(C#N)c1	16µM*	?	i	15%	37	14
COc1ccc(-c2nnc(SCC(=O)Oc3cc(C)ccc3C)o2)cc1	i	.	i	.	.	.
CCCCNC(=O)c1nc(C2CCN(S(=O)(=O)c3ccccc3C(F)(F)F)CC2)oc1-c1cccc(C(F)(F)F)c1	i	.	i	.	.	.
COc1ccc(-c2cc(C(F)(F)F)nc(-n3ccnc3C)n2)cc1	?	-7%	21µM*	8%	1	?
O=C(CN1C(=O)NC2(CCCC2)C1=O)N1CCN(c2ccccc2O)CC1	i	-12%	?	-1%	-10	3
CC(=NNC(=O)CCC(=O)Nc1ccccc1Cl)c1ccco1	i	-19%	i	-19%	4	-9
O=C(Nc1ccccc1N1CCOCC1)c1ccc(Cl)nc1	i	-1%	i	6%	2	-105*
CCOC(=O)c1sc2nc(CC(=O)OC)nc(NCc3ccco3)c2c1C	i	1%	3.3µM*	0%	0	4
CN1CC(C(=O)Nc2ccc(F)c(Cl)c2)CC1=O (stereo not given)	i	-4%	i	-3%	-5	7
COc1cc(/C=N/NC(=O)c2sc3nc(C)cc(C)c3c2N)ccc1O	i	?	i	15µM*	-2	-4
CCc1ccc(NC(=O)CSc2nc3ccccc3c(=O)n2CCCC(=O)N2CCCC2)cc1	?	?	2.9µM*	?	7	-37
COc1ccccc1-c1nc(C#N)c(N2CCCCCC2)o1	i	-14%	?	?	-3	1
Cc1cc(NC(=O)c2c(F)cccc2Cl)n(-c2nc3ccccc3[nH]2)n1	i	-5%[9.22 µM]	i	10µM*	-9	-8
